EPAC1 antag – qHTS for Antagonist of cAMP-regulated guanine nucleotide exchange factor 3 (EPAC1): primary screen; Rap guanine nucleotide exchange factor 3 (Homo sapiens), O95398; EPAC1 GEF assay, Rap1b-BODIPY-GDP exchange fluorescence; Potency, µM (titrated, usually from 115 µM), usual class: inhibitors; 360,000 tested, 0.14% active; AID 720709, 2013; also: nearly all actives have a fitted effect of over 50% in size
BRCA1 expr act – qHTS Assay to Identify Small Molecule Activators of BRCA1 Expression. MCF7-BRCA1-FFLuc reporter, luminescence, 48 h; response scale: scaled: vehicle 0%, 10 µM genistein 100%. Potency, µM (titrated, usually from 46.1 µM), actives largely listed as activators. 380,000 tested, 1.1% active. AID 624202, 2012; also: nearly all actives have a fitted effect of over 80% in size
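MCF7-BRCA1-FFLuc cells, 2000/well in phenol-red-free MEM, attached 2 h then treated 48 h at 37 C. Luciferase luminescence read 15 min after reagent; normalized to genistein maximum activation (10microM) and DMSO, concentration-response fitted.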
EPAC1 agonist – qHTS for Agonist of cAMP-regulated guanine nucleotide exchange factor 3 (EPAC1): primary screen. AID 720707, 2013. 360,000 tested, 0.073% active. Potency, µM (titrated, usually from 154 µM), actives largely listed as activators. EPAC1 agonist qHTS, biochemical assay; response scale: 100% = response to 6.5 mM cAMP. Rap guanine nucleotide exchange factor 3 (Homo sapiens), O95398; also: nearly all actives have a fitted effect of over 60% in size
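Fluorescent GDP-exchange assay: 100 nM EPAC1 with 250 nM Rap1B preloaded with BODIPY-GDP and 50 uM GDP; compounds tested as concentration series, 5 min at room temperature, then read every 5 min for 30 min (ex 480/em 540 nm); normalized to 6.5 mM cAMP.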
EPAC2 antag – qHTS for Antagonist of cAMP-regulated guanine nucleotide exchange factor 2 (EPAC2): primary screen | Rap guanine nucleotide exchange factor 4 (Homo sapiens), Q8WZA2 | EPAC2 GEF exchange of Rap1B-BODIPY-GDP, fluorescence | Potency, µM (doses to about 114 µM), most hits filed as inhibitors | 360,000 tested, 0.18% active | AID 720708, 2013; also: nearly all actives have a fitted effect of over 45% in size
EPAC2 agonist – qHTS for Agonist of cAMP-regulated guanine nucleotide exchange factor 4 (EPAC2): primary screen. Rap guanine nucleotide exchange factor 4 (Homo sapiens), Q8WZA2. EPAC2 activation, biochemical qHTS; response scale: 100% = 6.5 mM cAMP response. Potency, µM (titrated, usually from 154 µM), usual class: activators. 360,000 tested, 0.079% active. AID 720711, 2013; also: nearly all actives have a fitted effect of over 50% in size
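In this primary screen, activation is scored as increased exchange of BODIPY-GDP from Rap1B by 100 nM EPAC2, with 50 uM GDP as competitor. Signal is normalized to the 6.5 mM cAMP agonist control.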
USP1-UAF1 inh – Inhibitors of USP1/UAF1: Primary Screen | Potency, µM (top dose mostly 57.1 µM), hits mostly inhibitors | recombinant USP1/UAF1, Ub-Rhodamine cleavage fluorescence | AID 743255, 2014 | 390,000 tested, 0.23% active | Ubiquitin carboxyl-terminal hydrolase 1 (Homo sapiens), O94782; also: nearly all actives have a fitted effect of over 60% in size
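In this screen, compounds sit with the deubiquitinase complex (1nM) for 15 min at room temperature before Ub-Rho is added at 150nM final. Fluorescence rise is then followed for 6 reads every 60 seconds.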
Numbers stand for hits; i = inactive; ? = inconclusive; nt = not tested or not shown. A selection: hits, their analogues and other compounds. The true share with any hit is near 1.4%. Calls follow the shape of the dose curve; as a rule, active = well fitted curve in the direction sought with a large enough effect; inconclusive = small, poorly fitted or top-dose-only effect, or another doubt; inactive = no such curve, though single readings can be large; an effect the other way counts as inactive or inconclusive.

SMILES	EPAC1 antag	BRCA1 expr act	EPAC1 agonist	EPAC2 antag	EPAC2 agonist	USP1-UAF1 inh
COc1ccc(-c2csc(NC(=O)CSc3nc(C)cs3)n2)cc1	i	12.6µM	i	i	i	?
CC(=O)Nc1sc2c(c1-c1nc3ccccc3s1)CCN(C(C)C)C2	i	i	i	i	63µM	i
COC(=O)c1ccc(/C=C2\Oc3ccccc3NC2=O)cc1	i	2.24µM	i	i	i	i
Cc1cccc(-n2c3nc(=O)[nH]c(=O)c-3cc3cc([N+](=O)[O-])ccc32)c1	i	i	i	i	i	?
O=C(O)CCc1ccc(-c2ccc(Br)cc2)n1-c1ccc(O)cc1	i	i	i	50.1µM	i	i
CCN(CC)S(=O)(=O)c1ccc(NC(=S)NC(=O)CC(C)C)cc1	i	i	i	i	i	i
CC1CCCN(c2nc3ccccc3nc2C(C#N)S(=O)(=O)c2ccccc2)C1 (stereo not given)	i	i	56.2µM	i	i	i
Cc1ccc(S(=O)(=O)N2C[C@H]3C(=O)C[C@@H](c4ccccc4)N(S(=O)(=O)c4ccc(C)cc4)[C@H]3C[C@H]2c2ccc(Cl)cc2)cc1	i	i	i	i	i	i
Cc1ccc(Sc2cnc3ccccc3n2)cc1	i	7.1µM	i	i	i	i
COc1ccc2c(COC(=O)c3n[nH]c4ccccc34)cc(=O)oc2c1	i	4.5µM	i	i	i	i
Cc1cccc(NC(=O)Cc2ccc(-c3ccccc3)cc2)n1	i	i	i	i	i	i
CN(C)c1ccc(/C=C/c2ccc3ccccc3[n+]2C)cc1	i	i	i	?	i	i
CC(C)[C@H](NC(=O)c1ccccc1F)C(=O)NCc1ccc(S(N)(=O)=O)cc1	i	i	i	i	i	i
O=C(CCc1nc(-c2ccc(F)cc2)no1)NCc1ccccc1CN1CCOCC1	i	i	i	i	i	i
CC(C)(CNC(=O)c1ccc(-c2ccccc2Cl)o1)N1CCOCC1	i	10µM	i	i	i	i
Cc1ccccc1C(=O)NC(=S)Nc1sc2c(c1C#N)CCC(C)C2 (stereo not given)	i	i	i	i	i	i
COc1ccc(C(C)=O)cc1CN1C(=O)C(C)ON=C1c1ccccn1 (stereo not given)	i	i	i	i	i	nt
CCc1ccc(NC(=O)CCCN2C(=O)C3CC=CCC3C2=O)cc1 (stereo not given)	i	7.9µM	i	i	i	i
CN(C)c1cccc(C(=O)Nc2ccc(N3CCOCC3)cc2)c1	i	11µM	i	i	i	i
CCCCOc1ccc(CSc2ncn[nH]2)cc1	i	7.1µM	i	i	i	i
COC(=O)c1ccc(CC(=O)c2nc3ccccc3s2)cc1	i	i	i	i	i	i
Cc1ccc(/C=N/Nc2ccccn2)s1	i	11µM	i	i	i	i
O=C(COc1ccccc1Cl)Nc1cccc(S(=O)(=O)NC2=NCCCCC2)c1	i	i	126µM	i	i	i
Cc1ccc(S(=O)(=O)C(C#N)c2nc3ccccc3nc2N2CCN(C)CC2)cc1 (stereo not given)	i	i	i	i	i	i
CCOc1ccc(OCc2ccc(C(=O)NCc3cccnc3)o2)cc1	?	11.2µM	i	i	i	i
CN(Cc1ccccc1)c1nc(-c2cccc([N+](=O)[O-])c2)nc2ccccc12	i	i	i	i	i	i
CC(=O)NC(=S)Nc1sc2c(c1C(N)=O)CCC(C)C2 (stereo not given)	i	4.5µM	i	i	i	i
COc1cc(SC)ccc1C(=O)OCC(=O)NCCNC(=O)COC(=O)c1ccc(SC)cc1OC	i	i	i	i	i	i
CC1(C)CC(=O)C=C(c2ccc(-c3ccccc3)cc2)C1	i	10µM	i	i	i	i
CCCCOc1ccc(C(=O)N2CCC(c3nc4ccccc4o3)CC2)cc1	nt	nt	nt	nt	nt	i
